# Results from ChEMBL document CHEMBL3988442, “University of Dundee, Small-Polar-MMV Screening Library” (2021).
# Screen size: about 38,000 compounds; about 1,200 (3.2%) showed an effect of 50% or more. The median lay at about -58%. Shown is part of a subset that was picked to be rich in strong results.
# Tested on: Plasmodium falciparum
# Assay: Calibr Malaria Delayed Death Assay SOP
# Assay type: functional, organism-based
# Set-up: scale not given: in the data most compounds retested in dose-response had high values
# Details: concentration 4.99e-06 (unit not given; other assays of the set use mol/L)
row,Structure (SMILES),Percent Effect [%]
1,Cc1cc(C(=O)N2CCCC2c2nnc3n2CCCCC3)on1 (stereo not drawn),-57.59
2,Cc1cc(C)n(C2CN(CC(O)COc3ccc(F)cc3)C2)n1 (stereo not drawn),-22.32
3,O=C(c1cscn1)N1CCc2ncc(CN3CCOCC3)n2CC1,-41.39
4,COc1cccc(CCC(=O)Nc2cnc3c(c2)c(C)nn3C)c1OC,-140.4
5,Cc1ccc(-c2cc(C(=O)NCCCc3csc(N)n3)[nH]n2)s1,65.08
6,Cc1cc(S(=O)(=O)NCC2CNCCOC2)c(C)cc1Cl (stereo not drawn),75.13
7,O=C(O)C(F)(F)F.O=C(O)C(F)(F)F.c1cc2nc(C3CCN(CC4CC4)CC3)nn2cc1N1CCCC1,-27.34
8,O=C(CN1C=Nc2ccccc2S1(=O)=O)NCc1ccccc1F,-61.62
9,COc1cc(-c2cc(=O)[nH]cn2)cc(OC)c1OC,-8.244
10,CCc1nnc2n1CCN(C(=O)C1CCC(n3cccc3)CC1)C2 (stereo not drawn),-12.54
11,CC1c2ncc(CN3CCN(C)CC3)n2CCN1Cc1ccccn1.O=C(O)C(F)(F)F.O=C(O)C(F)(F)F.O=C(O)C(F)(F)F.O=C(O)C(F)(F)F (stereo not drawn),-124
12,Cn1cc(CN2C[C@H]3CCC[C@@H](CNc4ncccn4)[C@H]3C2)cn1.O=C(O)C(F)(F)F,-87.54
13,CC(C)N1CCCC2(CCN(c3nccc(C(F)(F)F)n3)C2)C1=O (stereo not drawn),-74.1
14,Cc1nn(C)c(C)c1CCC(=O)N1CCc2sccc2C1,-11.91
15,Cc1n[nH]cc1CNCC1(c2ccc3c(c2)OCO3)CCOCC1.Cl,-41.06
16,Cc1cc(CN(C)C(=O)C(c2ccccc2)N2CCSCC2)no1 (stereo not drawn),-62.62
17,CCCn1ncc(C(=O)N2CCN(C3CCCC3)CC2)c1C,-11.79
18,COc1cc(I)c(Cl)cc1C(=O)N(C)CC(=O)NC(C)(C)C,-34.35
19,CCn1cc(-c2n[nH]c(=O)n2-c2ccc3c(c2)OCO3)c(C)n1,-101.4
20,CN(Cc1nc2ccsc2c(=O)[nH]1)C[C@@H]1CCCN2CCCC[C@H]12,-24.21
21,CC(=O)N1CCC2(CC1)CC(NC(=O)N(C)C)c1cc(C)ccc12 (stereo not drawn),-69.21
22,CN(C)CCN1CCN(Cc2ccco2)Cc2cccnc21.O=C(O)C(F)(F)F.O=C(O)C(F)(F)F.O=C(O)C(F)(F)F,11.84
23,CCOC(=O)N1CCN(c2nc(C)ncc2CC)CC1,-56.83

row,Structure (SMILES),Percent Effect [%]
1,Cn1nc2c(c1NC(=O)c1ccc(C3CCCN3C3CCC3)s1)CCC2 (stereo not drawn),4.44
2,CCc1nc(CN2CCCN(C(=O)CCCOC)CC2)cs1,-51.29
3,Cc1cc2cccc(NC(=O)N3CCC(N(C)C)C3)c2o1 (stereo not drawn),-83.5
4,COCCN1CC2(CCCN(c3ncc(Cl)cc3F)C2)CCC1=O (stereo not drawn),-14.43
5,Cc1ccccc1Oc1ncccc1CNC1CCC1,31.34
6,Cn1cnc(S(=O)(=O)N2CCN(Cc3ccco3)CC2)c1Cl,-15.28
7,CCCN1CCC2(CC1)COc1ccccc1S(=O)(=O)N(CC1CC1)C2.O=C(O)C(F)(F)F,-32.31
8,CC(C(=O)Nc1cccc(Cl)c1)N1CCN(Cc2ncc[nH]2)CC1 (stereo not drawn),12.72
9,Cc1nc(CN2C[C@@H]3CN(C(=O)Cc4ccccn4)C[C@@H]3C2)cs1.O=C(O)C(F)(F)F.O=C(O)C(F)(F)F,-48.37
10,Cc1cccc2c(CCNC(=O)[C@H](N)c3ccccc3)c[nH]c12,61.63
11,c1ccc(-c2cc(CN3C[C@@H]4CC[C@H](C3)N(CC3CC3)C4)on2)cc1,16.35
12,COc1ncccc1CNC1CCc2c(ccc(=O)n2CC2CC2)C1.O=C(O)C(F)(F)F.O=C(O)C(F)(F)F (stereo not drawn),-69.76
13,O=C1COC2(CCN(C(=O)[C@H]3CCCO3)CC2)CN1Cc1ccccn1,-79.26
14,COCCN1CC[C@@H]2CN(Cc3cccnc3OC)C[C@@H]2C1.O=C(O)C(F)(F)F.O=C(O)C(F)(F)F,-74.35
15,COc1ccnc(NC(Cc2ccccc2)C(N)=O)n1 (stereo not drawn),-102.6
16,Cc1ccc(C2(CN(C)Cc3sccc3C)CCNCC2)nc1,76.73
17,COc1ccc(CCC(C)Nc2cccc(SC)c2)cc1 (stereo not drawn),-91.4
18,Cc1sc2nc(C(F)(F)F)nc(N3CCN(C)CC3)c2c1C,10.88
19,COc1ccc(CN2CC[C@H](O)[C@@H]2Cc2cnn(C)c2)cc1.O=C(O)C(F)(F)F,-6.903
20,CCc1nc(CN2CCCC2C(=O)NC)cs1 (stereo not drawn),-71.78
21,CCn1ncnc1CN1CCC(CNC(=O)c2cccc(C)c2)C1 (stereo not drawn),-152.4
22,COC(=O)[C@H](C)NC(=O)c1cnc(Cc2ccc(F)cc2)s1,-108.7
23,Cc1cc(C)nc(N2CCC(c3cncc(-n4ccnc4)n3)CC2)n1,-62.28

row,Structure (SMILES),Percent Effect [%]
1,CCN(CC)CCn1cnc(-c2ccccc2)c1-c1cnc(C)s1,52.89
2,CCn1ncnc1CN1CCC(CNC(=O)c2ccccc2C#N)C1 (stereo not drawn),-133.7
3,O=C(CCn1cccn1)NCC(c1cccs1)N1CCOCC1 (stereo not drawn),-64.96
4,Cc1ccnc(NC(=O)c2cccc(OCc3nnnn3C)c2)c1,-241.7
5,CN1CCN(c2ccccc2CNC(=O)Cc2cccc(F)c2)CC1,77.21
6,Cn1cc(CNCC(c2ccc(Cl)cc2)n2cccn2)cn1 (stereo not drawn),16.07
7,CCCN1CCCn2nc(CNS(=O)(=O)c3ccc(F)cc3)cc2C1,-65.3
8,Cc1c(C)n(CC(O)CN2CCC(C)CC2)c2c(Cl)cccc12 (stereo not drawn),82.43
9,Cc1cccc(CN2CCc3ncnc(N4CCCC4)c3CC2)n1.O=C(O)C(F)(F)F,-17.07
10,CCCNC(=O)NC(=O)CNC(C)(C)c1ccc2c(c1)OCO2,-45.43
11,CC(C)(C)c1nc(CN2CCOC(Cn3cncn3)C2)cs1 (stereo not drawn),-89.29
12,O=C(c1cc(Cl)ccc1OC1CCN(C2CCCC2)CC1)N1CCCO1,51.12
13,CC(=O)N(Cc1noc(C)n1)C1CCN(CC2CCCC2)C1 (stereo not drawn),-72.7
14,COc1ccccc1OCCN(C)c1cc(C)nc(N)n1,69.29
15,CC(C)NC(=O)N1CC[C@@H]2CN(S(C)(=O)=O)CCO[C@@H]2C1,-58.18
16,CCc1nc(Nc2cccc(C(=O)NC)c2)c2c(n1)c(C)nn2CC,-106.8
17,COCCNc1cc(C)nn2cnnc12,-138.9
18,Cc1noc([C@@H]2C[C@@H]3CCN(c4nnc(C)s4)C[C@H]3O2)n1.O=C(O)C(F)(F)F,-44.29
19,CCn1c(SCC(=O)O)nnc1C(C)NC(=O)c1ccc(Cl)cc1 (stereo not drawn),-146.1
20,O=C(CCN1CCCC(CO)(CC2CC2)C1)NCc1cccc(Cl)c1 (stereo not drawn),79.46
21,CCC(C)C(=O)N(CC(=O)OC)c1cccc(C)n1 (stereo not drawn),-66.48
22,NC(=O)C1CCN(c2ccc(C(=O)N3CCc4ccccc43)cn2)C1 (stereo not drawn),-37.49
